Shown are actives, neighbours in structure and some others; about 13% of the full set was active somewhere.
USP28 block: human USP28 deubiquitinase inhibition. Q96RU2. inhibition, % at 25 µM. AID 1645857. purified USP28, Ub-rhodamine cleavage fluorescence, 30 min. hit rate 3% among 47,000
USP8 block: human USP8 deubiquitinase inhibition | P40818 | purified USP8, Ub-rhodamine cleavage fluorescence, 30 min | AID 1645853 | inhibition, % at 20 µM | hit rate 4.2% among 47,000
OTUD3 inh: human OTUD3 deubiquitinase inhibition; purified OTUD3, Ub-rhodamine fluorescence, 2 h; hit rate 0.7% among 47,000; inhibition, % at 25 µM
Target sequence (Q5T2D3 whole entry, looked up): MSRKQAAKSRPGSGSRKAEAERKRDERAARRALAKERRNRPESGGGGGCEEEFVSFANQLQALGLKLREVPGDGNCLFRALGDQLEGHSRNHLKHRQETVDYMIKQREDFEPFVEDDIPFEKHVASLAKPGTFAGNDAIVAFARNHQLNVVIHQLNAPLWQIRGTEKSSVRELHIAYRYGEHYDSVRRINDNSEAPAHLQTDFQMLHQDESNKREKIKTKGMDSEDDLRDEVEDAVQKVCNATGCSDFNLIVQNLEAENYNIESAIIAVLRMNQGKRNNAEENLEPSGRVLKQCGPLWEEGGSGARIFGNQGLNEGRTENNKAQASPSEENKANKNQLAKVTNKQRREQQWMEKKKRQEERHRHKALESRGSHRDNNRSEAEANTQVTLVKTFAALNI
USP30 inh: human USP30 deubiquitinase inhibition; purified USP30, Ub-rhodamine cleavage fluorescence; inhibition, % at 25 µM; hit rate 5.3% among 47,000; AID 1645860
USP17 inh: blocks human USP17 ubiquitin-rhodamine cleavage; A8MUK1; purified USP17, Ub-rhodamine cleavage fluorescence, 3 h; inhibition, % at 50 µM; hit rate 6.5% among 47,000; AID 1645855
USP10 inh: inhibitors of human USP10 deubiquitinase; purified USP10, Ub-rhodamine fluorescence, 60 min; inhibition, % at 20 µM; hit rate 1.1% among 47,000; AID 1645856
A number is an active result; i = inactive; nt = no result given. Cut-off read from the data, not from the text of the source: active = inhibition above about 30%; inactive = the rest.

SMILES | USP28 block | USP8 block | OTUD3 inh | USP30 inh | USP17 inh | USP10 inh
CC1(C)Oc2ccccc2[C@H]2OCC3(CCN(C(=O)CCCn4cccn4)CC3)C[C@@H]21 | i | i | i | i | i | i
O=S(=O)(c1ccccc1)N1CCc2nc3ccccc3n2CC1 | i | i | i | i | i | i
Cc1ccc(Cn2cnc3c(nnn3-c3cccc(F)c3)c2=O)cc1 | i | 42 | i | i | 47 | i
Cc1cccc(N2C[C@@H](O)[C@H](NC(=O)c3ccccn3)C2)n1 | i | i | i | i | i | i
COc1ccc(-n2c(/C=C/c3cccc4ccccc34)nc3ccccc3c2=O)cc1 | i | i | i | i | i | i
COCCNC(=O)C1(C)Cn2nc(-c3ccco3)cc2C(=O)N1c1ccc(NC(C)=O)cc1 (centres undefined) | i | i | i | i | i | i
COc1ccc(CNc2ccc(-c3ccccc3)nn2)cc1 | i | i | i | i | 37 | i
CNC(=O)c1sc2nccnc2c1C1CCN(C(=O)c2ccncc2)CC1 | i | i | i | i | i | i
Nc1c(C(=O)NCC2CCCO2)nnn1-c1ccccc1Cl (centres undefined) | i | 32.1 | i | i | i | i
O=C(NC1CCCCC1)C1CCN(c2ccc(N3CCCCC3)nn2)CC1 | i | i | i | i | i | i
Cc1ccccc1CS(=O)(=O)c1cn(CC(=O)N2CCCCC2)c2ccccc12 | i | i | i | i | i | i
NS(=O)(=O)c1ccc(NC(=O)c2ccc3c(c2)CC(c2ccccc2)OC3=O)cc1 (centres undefined) | i | i | i | i | i | i
CC(=O)NS(=O)(=O)c1ccc(NC(=O)/C=C/c2cn(-c3ccccc3)nc2-c2ccccc2)cc1 | i | 65 | i | i | i | 63
CC(C)(C)c1cc(C(=O)N2CCC(C3Nc4ccccc4S(=O)(=O)N3)CC2)n[nH]1 (centres undefined) | i | i | i | i | i | i
CC(=O)Nc1ccc(S(=O)(=O)N2CCN(c3c(C)n(C)c(=O)n(C)c3=O)CC2)cc1 | i | i | i | i | i | i
Nc1nc(OCc2ccccc2)c2[nH]c(/C=C/c3cccs3)nc2n1 | 67 | 72 | i | 84 | i | i
COc1cccc(/C=C(/C(=O)OCC(=O)Nc2ccccc2OC)c2ccccc2)c1 | i | i | i | i | i | i
O=C(CN1C(=O)COc2ccc(Cl)cc21)Nc1cccc2ncccc12 | i | 73 | i | i | 60 | i
O=S(=O)(c1cccc(F)c1)N1CCN(c2nnnn2-c2ccccc2)CC1 | i | i | 40.9 | i | 30.5 | i
COc1ccccc1C(=O)Nc1c(C(=O)N2CCOCC2)oc2ccccc12 | i | i | i | i | i | i
O=C(c1ccccn1)N1CCC(c2ccc(Nc3ncccn3)cn2)CC1 | i | i | i | i | i | i
Cc1nnc(SC(C)C(=O)Nc2ccc3[nH]c(=O)[nH]c3c2)n1Cc1ccccc1 (centres undefined) | i | i | i | i | i | i
COc1cccc2c1C(=O)c1ccc3c(c1C2=O)C(=O)C[C@@H](C)C3 | i | i | i | i | 30 | i
CCN1C[C@H]2CN(C)c3ccccc3[C@@H]2N(C(C)=O)CCC1=O | i | i | i | i | i | i
COc1ccc2[nH]c(C(=O)N(Cc3ccccn3)Cc3ccccn3)cc2c1 | i | 80.6 | i | i | 43.6 | i
SMILES | USP28 block | USP8 block | OTUD3 inh | USP30 inh | USP17 inh | USP10 inh
CN(Cc1ccc(Cl)cc1)Cc1nnc(-c2ccc(Cl)cc2)o1 | i | i | i | i | i | i
O=C(NCc1ccc(Br)cc1)c1ccc(-c2cccnc2)nc1 | i | i | i | 55 | i | i
C=C(NC(=O)C(=C)NC(=O)c1csc(C2=N[C@@H]3c4csc(n4)[C@H]4NC(=O)c5csc(n5)[C@H]([C@](C)(O)[C@@H](C)O)NC(=O)[C@H]5CSC(=N5)/C(=C/C)NC(=O)C([C@@H](C)O)NC(=O)c5csc(n5)C3(CC2)NC(=O)[C@H](C)NC(=O)C(=C)NC(=O)[C@H](C)NC(=O)C([C@@H](C)CC)N[C@@H]2C=Cc3c(C(C)O)cc(nc3[C@H]2O)C(=O)OC4C)n1)C(N)=O (some centres undefined) | i | i | i | i | 54.3 | i
CC(=O)Nc1onc(C)c1-c1ccc(C)c(S(=O)(=O)N2CCC(C)CC2)c1 | i | i | i | i | i | i
Cc1ccc(-c2nc(SCC(=O)N3CCCC3)c3c(=O)n(C)c(=O)n(C)c3n2)cc1 | i | i | i | 39 | i | i
CCS(=O)(=O)N1Cc2ccccc2CC1C(=O)Nc1nc(-c2ccccc2)c(C)s1 (centres undefined) | i | 46.2 | i | i | i | i
COc1ccc(CNC(=O)CN2C(=O)CN(C)C(=O)c3ccccc32)cc1 | i | i | i | i | i | i
COc1cccc(OC)c1C(=O)Nc1cccc(-c2ccc(N3CCCC3)nn2)c1 | i | i | i | i | 36 | i
N#Cc1ccccc1NC(=O)c1cc2c(s1)-c1ccccc1S(=O)(=O)C2 | 88 | i | 56 | 83 | 72 | 49
COc1cccc(C2CC(=O)Nc3n[nH]c(-c4ccccc4)c32)c1 (centres undefined) | i | i | i | 63.5 | 67.7 | i
CCN(C(=O)c1cccc(NC(=O)c2ccccc2)c1)c1ccccc1 | i | i | i | i | i | i
CN(C)C(=O)N1CC(C(=O)Nc2ccc(F)cc2)C2(CCOCC2)C1 (centres undefined) | i | i | i | i | i | i
CS(=O)(=O)c1cnc(-c2ccc(OCC3OCCO3)cc2)nc1-c1cccc(C(F)(F)F)c1 | i | i | i | i | i | i
CCN(C(=O)c1cc2c(s1)-c1ccccc1OC2)c1ccccc1F | 52 | i | i | i | i | i
Fc1ccc(OCc2nc(-c3cccc(-c4ccn[nH]4)c3)no2)cc1 | 52 | 33 | i | 39 | 80 | i
COc1ccc2nc(N3CC(C(=O)Nc4ccc(C(N)=O)cc4)C3)sc2c1 | 32.5 | i | i | 61.6 | 64.9 | i
Cc1cccc(NC(=O)CSc2ncnc3c2sc2nc(CC(C)C)c4c(c23)CCC4)c1 | i | i | i | 34 | 74 | i
Cc1ccc(-c2c3c(=O)n(C)c(=O)n(C)c3cn2CCCN2CCOCC2)cc1 | i | i | i | i | i | i
CCOc1cc2c(cc1OCC)C(c1c(OC)ccc3ccccc13)NCC2 (centres undefined) | i | i | i | 38 | i | i
CN(C(=O)CN1CCC(c2nc3ccccc3[nH]2)CC1)c1ccccc1 | i | i | i | i | i | i
Cc1cc(C)nc(SCc2cc(=O)c(OC(=O)c3ccc(F)c(F)c3)co2)n1 | i | 34 | i | i | i | i
Brc1ccc(-c2csc(Cc3ccccc3)n2)cc1 | i | i | i | i | i | i
O=C(NCc1ccccc1)c1cccc(S(=O)(=O)Nc2ccc(F)cc2)c1 | i | i | i | i | i | i
COc1ccccc1Nc1ncc2c(n1)CC(C)CC2=O (centres undefined) | i | i | i | i | i | i
O=C(Nc1cccc(C(F)(F)F)c1)N1CCCn2c(nc3ccccc32)C1 | 31.5 | i | i | 78.7 | 36.9 | i
O=C(COC(=O)CCc1nc2ccccc2[nH]c1=O)Nc1ccc([N+](=O)[O-])cc1 | i | 81 | i | i | i | i
Cc1ccc2nc(CN(C)c3ccccc3)cc(=O)n2c1 | i | 74.2 | i | i | 35.8 | i
O=C(COC(=O)C1(c2ccc(Cl)cc2)CCCC1)Nc1ccc2c(c1)OCO2 | i | 36.2 | i | 47.8 | i | i
Cc1c(C(=O)N2CCOCC2)cc(-c2ccccc2)n1C | nt | i | i | nt | i | i
